# Screening data deposited in PubChem BioAssay by National Center for Advancing Translational Sciences (NCATS).
# BAZ2B inh = qHTS Assay for Inhibitors of BAZ2B | Potency, µM (doses to about 114 µM), for the others: at the top dose activity change, negative = inhibition, actives largely listed as inhibitors | Bromodomain adjacent to zinc finger domain protein 2B (Homo sapiens), Q9UIF8 | AlphaScreen BAZ2B-H3K14Ac peptide displacement | 360,000 tested, 4.4% active; also: % is scaled to controls: 0 for no effect and ±100 for the full control effect; nearly all actives have a fitted effect of over 60% in size
#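 AlphaScreen luminescence quantifies BAZ2B engagement of H3K14Ac peptide; the protein and biotinylated peptide are both at 50 nM final, buffer PBS pH 7.4 with 0.01% Tween-20, all steps at room temperature.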
# HP1b binding inh = HTS for Inhibitors of HP1-beta Chromodomain Interactions with Methylated Histone Tails; AID 540317, 2011; Chromobox protein homolog 1 (Homo sapiens), P83916; AlphaScreen HP1-beta / biotin-H3K9me3 peptide binding; 390,000 tested, 0.56% active; Potency, µM (series often up to 114 µM), without a hit: at the highest dose activity change, negative = inhibition, actives largely listed as inhibitors; also: nearly all actives have a fitted effect of over 70% in size
#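 HP1-beta protein (50 nM final) preincubated 30 min at room temperature with biotinylated H3(1-18)K9me3 peptide (50 nM) in PBS pH 7.4, 0.01% Tween-20, then compound added for 30 min. AlphaScreen streptavidin donor/nickel chelate acceptor beads (10 ug/mL final), 30 min dark, luminescence read.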
# L3MBTL1 inh = qHTS Assay for the Inhibitors of L3MBTL1. Lethal(3)malignant brain tumor-like protein 1 (Homo sapiens), Q9Y468. AlphaScreen L3MBTL1–H3K9me1 peptide binding. Potency, µM (top dose mostly 57.1 µM), for inactives: at the top dose activity, negative = inhibition, actives largely listed as inhibitors. 230,000 tested, 0.66% active. AID 485360, 2010; also: % is scaled to controls: 0 for no effect and ±100 for the full control effect; nearly all actives have a fitted effect of over 60% in size
#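 AlphaScreen assay: L3MBTL1 (50 nM final) was preincubated 30 min at room temperature with biotinylated H3(1-15)K9me1 peptide (75 nM final), then 30 min with library compounds; streptavidin donor and nickel chelate acceptor beads (10 ug/mL final) added, 30 min dark.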
# G9a block = qHTS Assay for Inhibitors of Histone Lysine Methyltransferase G9a. Histone-lysine N-methyltransferase EHMT2 (Homo sapiens), Q96KQ7. G9a H3K9 monomethylation, AlphaScreen, 2 h. Potency, µM (top dose mostly 102 µM), for inactives: top-dose activity, negative = inhibition, most hits filed as inhibitors. 350,000 tested, 8.8% active; also: % is scaled to controls: 0 for no effect and ±100 for the full control effect; nearly all actives have a fitted effect of over 75% in size
#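 Using a bead-based AlphaScreen, monomethylated H3K9 product from 2 h room-temperature reactions (G9a 20 nM, peptide 500 nM, SAM 20 uM) was detected with 0.5 ug/mL rabbit anti-H3K9me1 antibody.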
# JMJD2A Tudor inh = qHTS Assay for Inhibitors of JMJD2A-Tudor Domain; Lysine-specific demethylase 4A (Homo sapiens), O75164; AlphaScreen JMJD2A-Tudor / H3K4me3 peptide binding; Potency, µM (doses to about 114 µM), inactives show at the top dose activity change, negative = inhibition, actives largely listed as inhibitors; 390,000 tested, 4.4% active; AID 504339, 2011; also: % is scaled to controls: 0 for no effect and ±100 for the full control effect; nearly all actives have a fitted effect of over 50% in size
# Target sequence (O75164 whole entry, looked up, the tested form may be a part): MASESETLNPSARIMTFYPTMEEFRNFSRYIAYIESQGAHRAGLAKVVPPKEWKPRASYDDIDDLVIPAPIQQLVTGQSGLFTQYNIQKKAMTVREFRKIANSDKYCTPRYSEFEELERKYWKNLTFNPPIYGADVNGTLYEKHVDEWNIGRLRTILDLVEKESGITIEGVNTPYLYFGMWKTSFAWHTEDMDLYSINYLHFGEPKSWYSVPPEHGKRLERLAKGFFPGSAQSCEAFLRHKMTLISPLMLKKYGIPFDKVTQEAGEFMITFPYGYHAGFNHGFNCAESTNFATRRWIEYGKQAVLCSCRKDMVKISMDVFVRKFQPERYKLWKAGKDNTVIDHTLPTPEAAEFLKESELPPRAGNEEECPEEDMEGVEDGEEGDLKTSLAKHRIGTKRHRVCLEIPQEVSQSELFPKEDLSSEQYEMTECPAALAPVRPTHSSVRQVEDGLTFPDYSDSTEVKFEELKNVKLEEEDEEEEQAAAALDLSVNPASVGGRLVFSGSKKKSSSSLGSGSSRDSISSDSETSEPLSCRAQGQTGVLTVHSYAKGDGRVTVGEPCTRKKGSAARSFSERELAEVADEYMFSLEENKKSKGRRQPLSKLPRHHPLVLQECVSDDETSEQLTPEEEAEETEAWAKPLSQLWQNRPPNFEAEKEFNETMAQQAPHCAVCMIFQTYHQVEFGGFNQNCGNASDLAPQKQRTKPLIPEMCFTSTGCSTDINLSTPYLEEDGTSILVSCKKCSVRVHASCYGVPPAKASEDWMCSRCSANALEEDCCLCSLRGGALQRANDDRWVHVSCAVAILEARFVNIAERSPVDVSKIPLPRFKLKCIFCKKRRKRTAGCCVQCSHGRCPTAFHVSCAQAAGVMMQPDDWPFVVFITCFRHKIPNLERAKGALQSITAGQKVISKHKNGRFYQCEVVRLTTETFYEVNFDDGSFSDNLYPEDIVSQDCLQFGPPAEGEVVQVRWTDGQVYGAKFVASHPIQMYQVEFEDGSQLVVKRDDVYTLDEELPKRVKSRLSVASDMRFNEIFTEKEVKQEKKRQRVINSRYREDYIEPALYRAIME
# The depositor's hits bear a star; ? = inconclusive; nt = no result given; ! = a repeat was not active; [ ] = dose if it differs, or a comment. Only some compounds are listed: those with a hit (about 11% of all), similar ones and a draw of the others. Calls follow the shape of the dose curve; as a rule, active = well fitted inhibition curve with a large enough effect; inconclusive = small, poorly fitted or top-dose-only effect; inactive = no such curve, though single readings can be large or run the other way. Potency is read from the fitted curve at half-maximal effect.
SMILES,BAZ2B inh,HP1b binding inh,L3MBTL1 inh,G9a block,JMJD2A Tudor inh
CCc1cccc(NC(=O)CN(C)S(=O)(=O)c2ccc3c(c2)CCCN3C(C)=O)c1,-2%,25%[57 µM],nt,1%[59 µM],-1%
CCN(CC)c1ccc(/C=N/OCC(=O)N2CCCc3ccccc32)cc1,?,?,-14%,40µM*,?
Cc1ccc(NC(=O)C2CCCN(S(=O)(=O)c3cccs3)C2)c(C)c1 (stereo unspecified),-16%,-5%,nt,-36%[59 µM],-26%
NS(=O)(=O)c1ccc(NC(=O)COC(=O)C2CCCCC2)cc1,-14%,6%,-10%,0%[12.7 µM],-13%
CCN(C(=O)c1cccn(Cc2cccc(Cl)c2)c1=O)c1ccccc1,3%,30%[57 µM],nt,27%[59 µM],-5%
O=C1/C(=C\c2cccc(O)c2)SC(=S)N1Cc1ccccc1,40µM*,-26%,0%[2.29 µM],-11%[0.501 µM],45µM*
CCC(C(=O)NC1CCCC1)N(C(=O)Cn1nnc(-c2ccc(C)o2)n1)C(C)(C)C (stereo unspecified),5%,32%,-6%,32µM*,-13%
COC(=O)c1ccc(S(=O)(=O)N2CCc3ccccc32)cc1,?,70%,12%,47%,5%
COc1cc([N+](=O)[O-])ccc1NC(=S)Nc1cccc(C(=O)O)c1,-27%,-9%,-2%,10µM*,-15%
CCc1ccc(CNC(=O)C(CC)n2ccc3cc(S(=O)(=O)N4CCCCC4)ccc32)cc1 (stereo unspecified),-8%,28%,nt,-21%[59 µM],3%
COc1ccccc1C(=O)Nc1cc(C)ccc1NC(=O)c1ccco1,-5%,38%,nt,nt,-12%
O=C(/C=C/c1ccccc1Cl)Nc1cccnc1,1%,17%,2%,19%,-13%
C=CC1=C(C(=O)O)N2C(=O)C(NC(=O)/C(=N\O)c3csc(N)n3)C2SC1 (stereo unspecified),nt,nt,nt,1%[2.33 µM],nt
CCN(CC)c1ccc(/C=C(\C#N)C(N)=S)cc1,13µM*,?,?,20µM*,-10%[11.4 µM]
COc1ccccc1CNC(=O)Cn1nc(C)n2cccc2c1=O,-15%,34%,nt,-7%[59 µM],-18%
Cc1ccc(Cl)cc1N1CCN(Cc2nc3c(c(=O)[nH]c(=O)n3C)n2Cc2ccccc2F)CC1,4%,19%,-9%,40µM*,?
O=C(N/N=C/c1ccc([N+](=O)[O-])cc1)c1cc(C2CC2)[nH]n1,-19%,40%,nt,79µM*,-11%
Cc1cc(O)c(NC(=O)c2ccco2)cc1C,40%,34%,-21%[11.4 µM],8.9µM*,3%
O=C1CC(N2CCOCC2)C(=O)N1c1cccc(Cl)c1 (stereo unspecified),9%,56%,12%,45µM*,-7%
CCOC(=O)NC1(Nc2ccc(C)cc2)Oc2ccccc2O1,-11%,?,-19%,?,?
O=C(COC(=O)C1CCCCC1)Nc1ccc(N2CCCCC2)cc1,?,?,-28%,11µM*,?
Cc1ccccc1C(=O)Nc1cc2c(cc1N1CCOCC1)n(C)c(=O)n2C,50µM*,7%,nt,-22%[59 µM],-16%
Cn1ccnc1COc1ccc(C=O)cc1,2%,12%,1%,3%,-10%
COc1ccccc1-n1nc(-c2ccccc2)c2cnc3c(F)cc(F)cc3c21,nt,27%,nt,3%[59 µM],-18%
CC(=O)c1ccccc1S(=O)(=O)N1CCN(c2nc(-c3cccs3)nc3ccccc23)CC1,nt,16%,nt,nt,-28%
SMILES,BAZ2B inh,HP1b binding inh,L3MBTL1 inh,G9a block,JMJD2A Tudor inh
NC(=O)CC(NC(=S)NCc1ccccc1)C(=O)O (stereo unspecified),-5%,3%,nt,71µM*,-20%
CCC(C)N(C(=O)COC(=O)c1nc2nc(C)cc(C)n2n1)C1CCS(=O)(=O)C1 (stereo unspecified),-4%,28%,7%,16µM*,-1%
CN(C)CCCN=c1cc(-c2ccccc2)oc2ccc(Cl)cc12,?,13%,nt,56µM*,-26%
COc1ccccc1N=C1SCC(=O)N1Cc1ccco1,?,-9%,-7%,4%[59 µM],-21%
COc1ccc(Cn2c(CCC(=O)Nc3ccc(C)cc3)nc3cccnc32)cc1,-12%,8%,nt,1%[59 µM],79µM*!
O=S(=O)(Cc1ccccc1)NCc1cccnc1,-2%,19%,-4%,?,-5%
COc1ccc(OC)c2[nH]c(=O)c(CCNC(=S)NC(C)(C)C)cc12,nt,4%,nt,-43%,-27%
CCCN1C(=O)c2cc(C(=O)O)ccc2C1O (stereo unspecified),56µM*,18%,-7%,?,89µM*
CC(C)(C)c1nn(-c2ccccc2)c2[nH]c(=O)c(CNc3ccc4c(c3)OCCO4)cc12,1.1µM*,?,nt,35µM*,40µM*
O=C(O)c1ccc2c3c(ncnc13)-c1ccccc1C2=O,-5%,24%,1%,1.4µM*,?
O=C(O)c1cn[nH]c1-c1cccc([N+](=O)[O-])c1,-22%,2%,nt,35µM*,-29%
Cc1ccsc1/C=N/NC(=O)Cc1ccc([N+](=O)[O-])cc1,nt,35%,nt,nt,0%
O=C(CC1Nc2ccccc2NC1=O)Nc1ccc2c(c1)OCO2 (stereo unspecified),-14%,-16%,?,13µM*,-27%
O=C(Nc1ccc(Br)cc1F)C1CCN(c2nc3ccccc3[nH]2)CC1,4%,14%[57 µM],nt,7%[59 µM],-21%
CCn1cc(S(=O)(=O)c2ccc(C)cc2)c(=O)c2cc(F)c(N3CCCCCC3)cc21,1%,64%,nt,0%[59 µM],3%
Cc1cc(/C=N/n2c(COc3ccccc3C)nc3ccccc3c2=O)c(O)c([N+](=O)[O-])c1,?,?,?,?,25µM*
COc1ccc(/C=N/NC(=O)c2cc(OC)c(OC)c(OC)c2)cc1CN1CCc2cc(OC)c(OC)cc2C1C (stereo unspecified),-16%,10%,nt,?,-25%
Cc1nnc(NCc2ccco2)s1,-6%,23%,7%,18%,-4%
N#Cc1cc(S(=O)(=O)c2ccc(Cl)cc2)c(N)[nH]c1=O,-34%,31%,4%,50µM*,2%
Nc1ccc2nc(C3CCCCC3)[nH]c2c1,56µM*,13%,-24%,?,-17%
Cc1ccc(S(=O)(=O)N(CC(=O)Nc2c(C)cccc2C)c2cccc(Cl)c2)cc1,-20%,7%,nt,-3%[59 µM],-11%
Cc1ccc(NS(=O)(=O)c2ccc3[nH]c(=O)[nH]c3c2)cc1C,nt,nt,nt,nt,-14%
